# Compounds with a hit are over-represented: about 28% of the library has one in this group of screens.
# CYP2C19 inhib = human CYP2C19 inhibition. P33261. CYP2C19 Supersomes, luciferin-H EGE luminescence, 30 min. inhibition, % at 5 µM. 96,000 tested, 21% active;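 active = CYP2C19 inhibition above a set limit at 5 µM in the primary screen, cut at about 50% in these data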;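 note: plate controls were negative control wells for no effect and 2.5 mM tranylcypromine positive control for full effect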
# Target sequence (P33261 whole entry, looked up): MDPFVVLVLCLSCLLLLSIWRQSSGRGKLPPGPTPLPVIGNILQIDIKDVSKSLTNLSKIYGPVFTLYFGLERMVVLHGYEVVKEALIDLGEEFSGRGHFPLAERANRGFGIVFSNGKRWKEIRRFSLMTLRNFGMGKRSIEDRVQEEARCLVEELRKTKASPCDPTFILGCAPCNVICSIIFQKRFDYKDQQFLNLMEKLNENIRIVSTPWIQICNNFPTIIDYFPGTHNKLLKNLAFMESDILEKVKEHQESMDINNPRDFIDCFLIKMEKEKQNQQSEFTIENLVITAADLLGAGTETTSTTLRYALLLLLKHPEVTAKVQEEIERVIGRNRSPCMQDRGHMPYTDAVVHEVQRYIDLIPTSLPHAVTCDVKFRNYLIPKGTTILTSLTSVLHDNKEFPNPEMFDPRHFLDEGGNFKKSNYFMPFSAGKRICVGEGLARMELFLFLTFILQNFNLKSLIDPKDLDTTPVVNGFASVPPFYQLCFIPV
# CD11b adhes enh = enhancers of human CD11b/CD18 binding to fibrinogen; P05107+P11215; K562 CD11b/CD18 adhesion to fibrinogen, ATPlite luminescence; activation, % at 10 µM; 93,000 tested, 0.07% active; AID 1499;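 active = 10 µM primary screen giving 50% or more activity, confirmed by 40% or more on retest at that dose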
# CYP2C9 inhib = inhibitors of human CYP2C9; 96,000 tested, 20% active; inhibition, % at 5 µM; P11712; CYP2C9 Supersomes, luciferin-H conversion, luminescence;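 active = blocking of liver enzyme CYP2C9 beyond about 50% at 5 µM, limit read from the data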
# Mac1 fbg inh = CD11b/CD18-fibrinogen binding inhibition | P05107+P11215 | K562 CD11b/CD18 adhesion to fibrinogen, ATPlite luminescence; Mn2+ added to activate the integrin | inhibition, % at 10 µM | 93,000 tested, 0.54% active | AID 1497;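 active = primary inhibition of 50% or more at 10 µM, then 40% or more on retest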
# CYP2C9 act = increases human cytochrome P450 2C9 activity; P11712; recombinant CYP2C9, luciferin-H conversion, luminescence; stronger effect = higher value; factor 1 = untreated enzyme, 0 = blocked; activation factor at 5 µM; 96,000 tested, 1.4% active; AID 1024;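 active = activation factor of 2 or more for CYP2C9 at a 5 µM dose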;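 note: 0 = sulfaphenazole-blocked wells and 1 = vehicle-only wells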
# CYP2C19 activ = activators of human cytochrome P450 2C19; 96,000 tested, under 10 active; recombinant CYP2C19, luciferin-H EGE luminescence; stronger effect = higher value; 0 = fully inhibited enzyme, 1 = untreated enzyme; P33261; AID 1025; activation factor at 5 µM;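 active = activation factor of at least 2 at 5 µM in the primary screen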;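 note: 0 = wells with 2.5 mM tranylcypromine and 1 = vehicle-only wells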
# Active calls of the source: *; . = no result shown.
SMILES,CYP2C19 inhib,CD11b adhes enh,CYP2C9 inhib,Mac1 fbg inh,CYP2C9 act,CYP2C19 activ
O=S(Cc1ccc(Cl)cc1)CC(O)COCc1ccc(Cl)cc1 (stereo unspecified),7,-2,9,12,0.9,0.9
Cc1cc(C)c2cc(CN(CCO)C(=O)Nc3ccc(F)cc3)c(=O)[nH]c2c1,74*,2,38,-16,0.6,0.3
CCSC1=NC2(CCCCC2)Nc2sc3c(c21)CCCC3,63*,-3,74*,-24,0.3,0.4
COc1ccc2cc(CN(Cc3ccco3)C(c3nnnn3C3CCCCC3)C(C)C)c(=O)[nH]c2c1 (stereo unspecified),20,4,45,13,0.6,0.8
COC(=O)c1sc2ncn(-n3c(C)ccc3C)c(=O)c2c1C,13,1,14,-9,0.9,0.9
OC(Cn1ccnc1)c1ccc(Cl)cc1Cl (stereo unspecified),99*,4,95*,2,0.1,0
Cn1c(=O)c2c(nc(Sc3n[nH]c(N)n3)n2Cc2ccccc2Cl)n(C)c1=O,54*,0,15,12,0.8,0.5
Cn1cccc1Cc1nnc(SCC(=O)NCc2ccco2)n1CCc1ccccc1,58*,5,44,-18,0.6,0.4
CCN(Cc1ccncc1)S(=O)(=O)c1ccc(C(C)=O)cc1,91*,-4,87*,42,0.1,0.1
Cc1noc(C)c1CSc1nnc(-c2ccncc2)n1-c1cccc(Cl)c1C,100*,2,94*,-13,0.1,0
O=C(Nc1c(C(=O)O)oc2ccc(Br)cc12)c1ccccc1,-1,-2,34,-8,0.7,1
COc1ccc(CCNC(=O)Cn2c(-c3nonc3N)nc3ccccc32)cc1OC,89*,1,48,5,0.5,0.1
CCOC(=O)C(=CNc1cc(C)nn1-c1ccc(C)cc1)C(=O)OCC,48,-4,65*,8,0.4,0.5
COc1cccc(-c2ccc(C#N)c(OC(=O)c3ccc(Cl)cc3)n2)c1,11,-4,27,16,0.7,0.9
C=CCSc1nnc2nc3[nH]c4c(C)cccc4c3nn12,-4,.,3,.,1,1
Cc1cccc(-c2noc(-c3cc4ccccc4oc3=O)n2)c1,27,.,1,.,1,0.7
Cn1c(NC(=O)c2cc(Cl)ccc2Cl)cc(=O)n(C)c1=O,26,1,16,6,0.8,0.7
O=C(COc1cccnc1[N+](=O)[O-])Nc1cccc(S(=O)(=O)N2CCCCC2)c1,.,-4,.,2,.,.
COC(=O)C(CC(C)C)Oc1ccc2c(C)cc(=O)oc2c1 (stereo unspecified),20,15,65*,-13,0.4,0.8
Cc1cc(NC(=O)CSc2nc(C(C)C)nc3ccccc23)no1,17,-5,49,10,0.5,0.8
O=C(COC(=O)C1CCN(S(=O)(=O)c2cccs2)CC1)c1cc2ccccc2o1,9,24,19,1,0.8,0.9
O=C(Cc1c(F)cccc1Cl)c1ccc(O)cc1O,28,1,16,20,0.8,0.7
ClC(Br)=C(n1cnc2ccccc21)n1cnc2ccccc21,75*,12,88*,-24,0.1,0.2
O=C(Nc1ccc(F)cc1)c1cccc(NC(=O)C2C3CC4OC(=O)C2C4C3)c1 (stereo unspecified),-8,5,3,40,1,1.1
CCc1nc(SCC(=O)NNC(=O)C(C)C)c2ccccc2n1,18,4,-37,-10,1.4,0.8
C=CCn1c(SCc2cccc(C#N)c2)nnc1-c1ccccc1O,100*,2,39,6,0.6,0
CCn1c(-c2cccnc2Cl)nc2ccccc21,32,-2,-93,-58,1.9,0.7
O=C(Oc1cccc2ccccc12)c1ccco1,4,1,-8,-10,1.1,1
O=C(Nc1cccnc1)C1(c2ccc(Cl)cc2)CCCC1,81*,-1,33,-9,0.7,0.2
CC(=O)c1ccc(NC(=S)NNC(=O)c2ccncc2)cc1,.,-4,.,-3,.,.
